Entries with a potency or affinity are not part of this list. Activity calls are given as the source filed them.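 The calls were made as follows: active = compounds lowering viability with a fitted half-maximal potency at or below twice the top tested dose; inconclusive = flat fit showing 30 to 70% loss, or poor fit; inactive = the rest.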
assay: cytotoxicity in primary human melanocytes, dose response, cytotoxicity control, cell-based, plate reader, dry powder (AID 651920); conditions: ATP luminescence, 24 h; series mostly up to 35 µM; activity change, negative = viability loss: at the top concentration

Compound	activity change, negative = viability loss
O=C1C(Nc2cccc(Cl)c2)=C(N2CCCC2)C(=O)c2ccccc21	-2.73% (inactive)
CC(C)N1CCN(C2=C(Nc3ccc(F)cc3)C(=O)c3ccccc3C2=O)CC1	4.05% (inactive)
NC1=C(NS(=O)(=O)c2cccs2)C(=O)c2ccccc2C1=O	8.73% (inactive)
NC1=C(NS(=O)(=O)c2ccc(Br)s2)C(=O)c2ccccc2C1=O	6.49% (inactive)
O=C1C(Nc2ccc(Cl)cc2)=C(N2CCCC2)C(=O)c2ccccc21	-6.05% (inactive)
CCN1CCN(C2=C(Nc3ccc(F)cc3F)C(=O)c3ccccc3C2=O)CC1	12% (inactive)
NC1=C(NS(=O)(=O)c2ccc(Br)cc2)C(=O)c2ccccc2C1=O	0.856% (inactive)
CN1CCN(C2=C(Nc3ccc(F)cc3F)C(=O)c3ccccc3C2=O)CC1	3.7% (inactive)
CC(C)N1CCN(C2=C(Nc3ccc(F)cc3F)C(=O)c3ccccc3C2=O)CC1	-11.3% (inactive)
O=C1C(Nc2ccc(Br)cc2)=C(N2CCCCC2)C(=O)c2ccccc21	4.72% (inactive)
O=C1C(Nc2ccc(F)cc2)=C(N2CCCCC2)C(=O)c2ccccc21	-0.278% (inactive)
O=C1C=C(Nc2ccccc2)C(=O)c2ccccc21	6.12% (inactive)
NC1=C(NS(=O)(=O)c2ccccc2)C(=O)c2ccccc2C1=O	8.49% (inactive)
Cc1ccc(NC2=CC(=O)c3ccccc3C2=O)cc1	3.64% (inactive)

From PubChem BioAssay AID651920 (Broad Institute, 2012)
